# Assay outcomes: PubChem BioAssay, National Center for Advancing Translational Sciences (NCATS)
# An excerpt weighted towards active compounds, which were near 8.5% of everything screened.
# GoLoco inh red = RGS12 GoLoco-Gai1 interaction inhibition; actives 0.44% (n = 230,000); AID 880; Potency, µM (highest dose often 61.6 µM), without a hit: at the top dose activity, negative = inhibition, most hits filed as inhibitors; Gai1:RGS12 GoLoco peptide FP, rhodamine, 10 min; active = well fitted inhibition curve with a large enough effect, not every such curve was filed as active; inactive = no such curve, though single readings can be large or run the other way; also: potency is read from the fitted curve at half-maximal effect; nearly all actives have a fitted effect of over 30% in size
# Target sequence (P63096 whole entry, looked up): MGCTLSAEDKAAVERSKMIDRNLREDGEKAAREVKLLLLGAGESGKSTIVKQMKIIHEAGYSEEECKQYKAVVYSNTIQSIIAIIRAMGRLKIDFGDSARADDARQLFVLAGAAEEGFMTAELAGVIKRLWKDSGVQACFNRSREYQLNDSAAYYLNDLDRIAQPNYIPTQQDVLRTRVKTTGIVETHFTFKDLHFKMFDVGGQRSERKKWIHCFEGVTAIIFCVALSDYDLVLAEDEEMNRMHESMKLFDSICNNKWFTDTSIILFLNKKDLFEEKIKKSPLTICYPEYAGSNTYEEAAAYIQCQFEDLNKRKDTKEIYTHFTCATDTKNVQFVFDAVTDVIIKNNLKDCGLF
# ALDH1A1 inh = inhibitors of human aldehyde dehydrogenase 1A1; P00352; Purified ALDH1A1, NADH fluorescence, propionaldehyde substrate; Potency, µM (highest dose often 75.3 µM), without a hit: at the highest dose activity, negative = inhibition, actives largely listed as inhibitors; actives 7.3% (n = 220,000); AID 1030; active = well fitted inhibition curve with a large enough effect, not every such curve was filed as active; inconclusive = small, poorly fitted or top-dose-only effect, or another doubt; inactive = no such curve, though single readings can be large or run the other way;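 also: potency is read from the fitted curve at half-maximal effect; plate controls were no enzyme wells and a reference inhibitor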
# NPSR antagonist = antagonists of human neuropeptide S receptor cAMP signaling; Q6W5P4; CHO-NPSR cells, cAMP TR-FRET, antagonist mode; Potency, µM (highest dose often 38.3 µM), for inactives: top-dose activity change, negative = inhibition, most hits filed as inhibitors; actives 1% (n = 220,000); also: potency is read from the fitted curve at half-maximal effect; nearly all actives have a fitted effect of over 50% in size
# JMJD2E inh = blocks human JMJD2E demethylase activity. Potency, µM (titrated, usually from 57.1 µM), without a hit: at the highest dose activity change, negative = inhibition, hits mostly inhibitors. AID 2147. JMJD2E catalytic domain, FDH-coupled NADH fluorescence (FDH is formaldehyde dehydrogenase). B2RXH2. actives 1.6% (n = 230,000); active = well fitted inhibition curve with a large enough effect, not every such curve was filed as active; inconclusive = small, poorly fitted or top-dose-only effect, or another doubt; inactive = no such curve, though single readings can be large or run the other way;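 also: potency is read from the fitted curve at half-maximal effect; 0% = wells with enzyme and -100% = buffer wells without enzyme; nearly all actives have a fitted effect of over 50% in size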
# Target sequence (B2RXH2 1-337 limits assumed): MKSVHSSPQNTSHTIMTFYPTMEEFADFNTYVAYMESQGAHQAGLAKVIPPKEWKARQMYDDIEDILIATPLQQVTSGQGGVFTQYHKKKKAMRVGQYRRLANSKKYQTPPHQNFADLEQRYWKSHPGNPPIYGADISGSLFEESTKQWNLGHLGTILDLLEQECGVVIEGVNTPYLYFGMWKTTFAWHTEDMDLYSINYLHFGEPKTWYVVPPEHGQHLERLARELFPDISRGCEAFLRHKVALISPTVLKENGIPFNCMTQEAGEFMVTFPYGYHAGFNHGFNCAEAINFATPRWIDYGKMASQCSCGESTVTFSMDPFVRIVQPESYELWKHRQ
# Coupling enz = inhibits coupling enzyme system, counter-screen for aldolase hits. coupling enzyme system counterscreen, AmpLite Red fluorescence. activity change, negative = inhibition, % at 58.2 µM, hits read low. actives 0.67% (n = 290,000). AID 2472; in the data active = activity change below about -30%
#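 Activity here indicates interference with the coupling reaction, not aldolase inhibition. Compounds at 57.5 uM final met coupling enzymes for 10 min at RT; substrate and AmpLite Red detection followed, with a 525/598 nm fluorescence read after 20 min.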
# Sfp PPTase inh = inhibitors of Bacillus subtilis Sfp phosphopantetheinyl transferase; Biochemical Sfp PPTase activity, qHTS; Potency, µM, inactives show largest response in the series, negative = inhibition, usual class: inhibitors; Q9F4F7; actives 3.5% (n = 310,000); AID 1490;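 also: the enzyme is Sfp with the accession as filed and its product quenches rhodamine fluorescence; potency is read from the fitted curve at half-maximal effect; 0% = enzyme reaction without inhibitor and -100% = no enzyme wells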
#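 Fluorescence-quenching assay: 15 nM Sfp-PPTase preincubated 15 min at room temperature with compound, then 5 uM rhodamine-CoA and 12.5 uM BHQ-2-labelled YbbR peptide added. Fluorescence (ex 525/em 598 nm) read at start and after 30 min; difference gives rate.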
# Starred values were filed as active, the others as inactive; ? = inconclusive; . = no result given; [ ] = remark or other dose. Unless noted, calls follow the shape of the dose curve; as a rule, active = well fitted curve in the direction sought with a large enough effect; inconclusive = small, poorly fitted or top-dose-only effect, or another doubt; inactive = no such curve, though single readings can be large; an effect the other way counts as inactive or inconclusive. Unless noted, % is scaled to controls: 0 for no effect and ±100 for the full control effect.
SMILES,GoLoco inh red,ALDH1A1 inh,NPSR antagonist,JMJD2E inh,Coupling enz,Sfp PPTase inh
COc1ccc(CNC(=O)c2csnn2)cc1,-6%,25µM*,-19%[7.67 µM],-9%,1,5%
CCn1c(N)c(C(=O)N2CCOCC2)sc1=S,.,-14%,-3%[46.1 µM],-4%,-1,45µM*
CCCCC(=O)Nc1ccc(C(=O)NN2C(=O)c3ccccc3C2=O)cc1,6%,10%,-6%[46.1 µM],-8%,2,3%
CCOC(=O)c1c(-c2ccccc2)csc1NC(=O)c1ccc(S(=O)(=O)N2CCOCC2)cc1,15%,0%,3%,-8%,4,11%
Cc1[nH]c(=O)[nH]c(=O)c1/C=N/NC(=O)[C@@H](NC(=O)OC(C)(C)C)C(C)C,7%,1%,-9%[46.1 µM],-7%,1,9%
Cc1cc(C)n2nc(CC#N)c(C#N)c2n1,12%,?,16%,?,0,12%
O=C(O)C1CCCCC1C(=O)Nc1cc(C(F)(F)F)ccc1Cl (stereo unspecified),5%,11%,-7%,5%,7,16%
O=C1C2C3C=CC(C2C(=O)N1CCCO)C1C2C(=O)N(CCCO)C(=O)C2C31 (stereo unspecified),-3%,4.5µM*,-14%[46.1 µM],7%,2,-1%
COC(=O)C1=C(C(=O)OC)SC(=C2C(=S)C(C)(C)N(C(=O)C3CC3)c3ccccc32)S1,-12%,-15%,13µM*,6%,-4,-12%
COc1ccccc1OCCNc1cc(N2CCCCC2)ccc1[N+](=O)[O-],-2%,18µM*,-20%,6%,2,-5%
CCOC(=O)N1CCC(N2C(=O)c3ccc(C(=O)NCCOC)cc3C2=O)CC1,.,.,.,.,0,15%
CCn1c(=O)cc(SCC(=O)N2CCN(C)CC2)c2ccccc21,1%,-1%,-17%[46.1 µM],?,3,5%
CCCCn1c(=O)c2ccccc2n2c(=S)[nH]nc12,.,.,.,.,2,?
CCOC(=O)N1CCc2c(sc(NC(=O)c3ccc(S(=O)(=O)N4CCCC4)cc3)c2C#N)C1,137%,?,?,-9%,1,?
CNC(=S)NCc1ccc2[nH]c3c(c2c1)CCCC3,6%,25µM*,1%,8%,-8,?
O=C(CNC(=O)/C=C/c1ccccc1)N=Nc1c(O)n(Cc2ccccc2)c2ccccc12,-6%,3.5µM*,-18%,2%,7,?
C#CCN1C(=O)C(O)(CC(=O)/C=C/c2ccco2)c2ccccc21 (stereo unspecified),18%,1.6µM*,1%,-1%,0,35µM*
CCOc1ccccc1-n1nnnc1SCC(=O)OC,0%,-15%,3%,1%,0,19%
Cc1ccc(S(=O)(=O)ON2C(=O)c3ccccc3C2=O)c(C)c1,.,?,-26%[46.1 µM],?,-4,10µM*
CN(c1ccc(C(=O)NCCSCc2ccco2)cc1)S(C)(=O)=O,-8%,2.5µM*,-11%[46.1 µM],10%,-11,35µM*
Cc1ccc(C)c(C(=O)COC(=O)CN2C(=O)C3C4CCC(C4)C3C2=O)c1 (stereo unspecified),.,.,.,.,1,14%
CCCCCCC(=O)Nc1nc(C)c(-c2csc(Nc3cc(Cl)ccc3C)n2)s1,25%,?,2%[46.1 µM],-5%,1,-5%
Cc1cccc2nc(CSc3nnnn3-c3ccccc3)cn12,1%,10µM*,-10%[46.1 µM],5%,0,21%
O=C(CSc1nc2c(sc3ccccc32)c(=O)n1CCc1ccccc1)NCc1ccco1,11%,1%,-3%[46.1 µM],7%,2,-27%
C=C1OC(CO)(n2cnc3c(N)ncnc32)C(O)C1O (stereo unspecified),0%,-2%,.,.,1,16%
SMILES,GoLoco inh red,ALDH1A1 inh,NPSR antagonist,JMJD2E inh,Coupling enz,Sfp PPTase inh
CN1CCN(CC(=O)n2c3c(c4ccccc42)CCCC3)CC1,6%,-11%,22%[46.1 µM],-3%,-47*,-1%
O=[N+]([O-])/C(=C\Nc1ccc(F)cc1F)S(=O)(=O)c1ccccc1,.,.,.,.,3,14%
COCCn1nnnc1SCC(=O)Nc1ccc2c(c1)OCO2,21%,20µM*,1%,-17%,-1,6%
CC(=O)N1CCC2(CC1)CN(C(=O)Nc1cccc(C#N)c1)C2,14%,2%,.,.,0,9%
COc1ccc(N2CSC3=C(C#N)C(c4cc(OC)c(OC)cc4OC)CC(=O)N3C2)c(OC)c1 (stereo unspecified),-8%,8.9µM*,-7%[46.1 µM],-14%,-48*,3.5µM*
CN(C)c1ccc(/C=N/n2c(-c3ccccc3Br)n[nH]c2=S)cc1,2%,.,-55%,?,3,56µM*
Clc1ccccc1Cn1nnc2c(NCC3CC3)ncnc21,-13%,?,0%[46.1 µM],-15%,2,-11%
CCOC(=O)c1c(C)n(C)c2ccc(OC)c(NC(=O)CCN3CCC(Cc4ccccc4)CC3)c12,-4%,.,23%,-6%,-1,-18%
COc1ccc(-c2ccc(/C=N/N3C(=O)C4C5C=CC(C6CC56)C4C3=O)o2)c([N+](=O)[O-])c1 (stereo unspecified),6%,10µM*,-1%,4%,0,8%
O=C(NC1=C(Nc2ccc(Cl)cc2)C(=O)c2ccccc2C1=O)c1ccccc1,-11%,-4%,-6%,?,-30*,56µM*
COc1ccc(N(C(=O)c2ccccc2)S(=O)(=O)c2cccs2)cc1,5%,?,-34%,-10%,0,2%
CCC(CC)c1nnc(NC(=O)CS(=O)(=O)c2ccc(C)cc2)s1,.,.,.,.,4,28µM*
CCOc1cc(/C=C2\SC(=Nc3ccc(F)cc3)N(c3ccc(F)cc3)C2=O)ccc1OCC(=O)O,24%,5%,?,0%,25,40µM*
Cc1nn(C(C)C(=O)NCC2CCCO2)c(C)c1[N+](=O)[O-] (stereo unspecified),-3%,7%,4%,7%,-1,26%
C/C(=N\OC(=O)Nc1ccccc1)c1cnn(-c2cc(C(F)(F)F)cc(C)n2)c1C,9%,.,-19%,3%,1,14%
CN(C)c1ccc(CN2CCC(C(N)=O)CC2)cc1,-1%,?,15%,28µM*,2,19%
CC(C)C[C@@]12C(=O)N(c3ccc(Br)cc3)C(=O)N1[C@H](c1ccc(Br)cc1)[C@@H]1C(=O)N(C(C)(C)C)C(=O)[C@@H]12,.,.,.,.,-6,6%
Cc1ccc(C)c(NC(=S)NNC(=O)c2cc3c(s2)CCC(C)C3)c1 (stereo unspecified),.,22µM*,-23%[46.1 µM],17%,7,29%
CC1CCCCN1CCNC(=O)C1CCCN(S(=O)(=O)c2cccc3nsnc23)C1 (stereo unspecified),.,.,.,.,.,7%
Cc1ccc(Cl)cc1NC(=O)Nc1cccs1,4%,2%,-1%,2%,0,50µM*
